Assay results reported in PubChem BioAssay AID1159580 (chemical genetic matrix, 2015).
Several values for one entry are separate records, joined by “and”; a condition that tells them apart may be missing. Equal entries are not always repeated. Screen size: about 5,500 compounds; about 2,000 (36%) were called active. Not shown: some 18% with an inconclusive outcome. Rule as the data show it: active = normalized growth mostly below about 0.91 (no sharp cut-off); inconclusive = no clear call, values can overlap the other calls; inactive = mostly above about 0.92. The list shows a part of the results.

Assay: chemical genetic growth profiling, strain panel (AID 1159580);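 also: tested at 20 µM; growth read once vehicle control cultures reached saturation at 30 °C; 1 = growth at the plate median or of vehicle wells; lower values mean less growth of the strain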
Details: S. cerevisiae deletion strains, growth OD

Measured: normalized growth

COc1ccc2c(c1)c(CC(=O)O)c(C)n2C(=O)c1ccc(Cl)cc1
inactive: locus YAL013W, strain DEP1, hits give low values 1.01 | locus YAL021C, strain ccr4, hits give low values 0.987 | locus YAL026C, strain drs2, hits give low values 0.974 | locus YAL030W, strain snc1, hits give low values 0.988 | locus YAL040C, strain CLN3, hits give low values 0.997 | locus YBL061C, strain skt5, hits give low values 0.959 | locus YBR009C, strain hhf1, hits give low values 0.931 | locus YBR021W, strain FUR4, hits give low values 1 | locus YBR023C, strain chs3, hits give low values 0.969 | locus YBR171W, strain sec66, hits give low values 0.967 | locus YBR229C, strain ROT2, hits give low values 1 | locus YBR231C, strain swc5, hits give low values 0.972 | locus YBR279W, strain paf1, hits give low values 0.988 | locus YCL011C, strain gbp2, hits give low values 0.921 | locus YCL016C, strain dcc1, hits give low values 0.919 | locus YCL029C, strain bik1, hits give low values 0.988 | locus YCL061C, strain MRC1 (second series), hits give low values 1.01 | locus YCL061C, strain MRC1, hits give low values 0.96 | locus YCL069W, strain vba3, hits give low values 0.986 | locus YCR088W, strain abp1, hits give low values 0.99 | locus YDL005C, strain med2, hits give low values 0.973 | locus YDL035C, strain GPR1, hits give low values 1.02 | locus YDL040C, strain nat1, hits give low values 0.991 | locus YDL074C, strain BRE1, hits give low values 1.02 | locus YDL101C, strain DUN1, hits give low values 1.01 | locus YDL185W, strain tfp1, hits give low values 0.973 | locus YDL192W, strain arf1, hits give low values 0.998 | locus YDR001C, strain nth1, hits give low values 0.978 | locus YDR069C, strain doa4, hits give low values 1.01 | locus YDR101C, strain arx1, hits give low values 1.02 | locus YDR137W, strain rgp1, hits give low values 0.95 | locus YDR159W, strain sac3, hits give low values 1.01 | locus YDR162C, strain NBP2, hits give low values 0.995 | locus YDR195W, strain ref2 1.02 | locus YDR297W, strain sur2, hits give low values 1.01 | locus YDR318W, strain mcm21, hits give low values 0.979 | locus YDR334W, strain swr1, hits give low values 0.981 | locus YDR335W, strain msn5, hits give low values 0.991 | locus YDR363W, strain ESC2, hits give low values 0.996 | locus YDR388W, hits give low values 0.982 | locus YDR392W, strain spt3, hits give low values 0.885 | locus YDR502C, strain sam2, hits give low values 0.981 | locus YEL003W, strain gim4, hits give low values 1 | locus YEL037C, strain rad23, hits give low values 0.961 | locus YEL061C, strain CIN8 (second series), hits give low values 0.979 | locus YEL061C, strain CIN8, hits give low values 1 | locus YER002W, strain NOP16, hits give low values 1.02 | locus YER015W, strain faa2, hits give low values 0.976 | locus YER016W, strain bim1, hits give low values 0.989 | locus YER110C, hits give low values 0.986 | locus YER111C, strain swi4, hits give low values 0.98 | locus YER155C, strain BEM2 (second series), hits give low values 0.874 | locus YER155C, strain BEM2, hits give low values 0.989 | locus YER167W, strain BCK2, hits give low values 0.995 | locus YFR010W, strain ubp6, hits give low values 0.975 | locus YGL078C, strain dbp3, hits give low values 0.978 | locus YGL086W, strain mad1, hits give low values 0.995 | locus YGL167C, strain pmr1, hits give low values 0.983 | locus YGL173C, strain kem1, hits give low values 0.985 | locus YGL227W, strain vid30, hits give low values 0.976 | locus YGL240W, strain doc1, hits give low values 1.01 | locus YGL248W, strain PDE1, hits give low values 1.01 | locus YGL253W, strain hxk2, hits give low values 0.993 | locus YGR135W, strain pre9, hits give low values 0.963 | locus YGR252W, strain gcn5, hits give low values 0.94 | locus YHR013C, strain ard1, hits give low values 0.968 | locus YHR027C, strain rpn1, hits give low values 0.981 | locus YHR030C, strain SLT2, hits give low values 1.01 and 0.952 | locus YHR079C, strain IRE1 (second series), hits give low values 0.987 | locus YHR079C, strain IRE1, hits give low values 0.96 | locus YHR094C, strain hxt1, hits give low values 0.975 | locus YHR129C, strain ARP1, hits give low values 1.01 | locus YHR142W, strain chs7, hits give low values 0.912 | locus YHR200W, strain rpn10, hits give low values 0.99 | locus YIL066C, strain RNR3, hits give low values 1 | locus YIL073C, strain SPO22, hits give low values 0.987 | locus YIL125W, strain kgd1, hits give low values 0.945 | locus YIR030C, strain dcg1, hits give low values 0.986 | locus YJL092W, strain hpr5, hits give low values 0.92 | locus YJL095W, strain BCK1 (second series), hits give low values 0.996 | locus YJL095W, strain BCK1, hits give low values 1 and 0.969 | locus YJL115W, strain asf1, hits give low values 0.969 | locus YJL129C, strain trk1, hits give low values 0.909 | locus YJL134W, strain LCB3, hits give low values 0.997 | locus YJL154C, strain vps35, hits give low values 0.989 | locus YJL164C, strain tpk1, hits give low values 0.976 | locus YJL166W, strain qcr8, hits give low values 0.977 | locus YJL168C, strain set2, hits give low values 0.979 | locus YJL187C, strain SWE1 (second series), hits give low values 1 | locus YJL187C, strain SWE1, hits give low values 0.991 | locus YJR043C, strain POL32, hits give low values 1.02 | locus YJR066W, strain TOR1, hits give low values 0.911
